Screens deposited in PubChem by National Center for Advancing Translational Sciences (NCATS).
GLS inh: blocks human kidney-isoform glutaminase activity. O94925. GLS enzymatic activity, qHTS titration. Potency, µM (titrated, usually from 45.5 µM), usual class: inhibitors. actives 0.21% (n = 410,000). AID 624170
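Assay buffer: 45 mM KH2PO4 pH 8.2, 0.02% Tween-20. hKGA acts on L-glutamine (1 mM solution added); product glutamate is reported by an oxidase/peroxidase Amplex Red coupling, with fluorescence taken at baseline and 30 min.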
hERG WT inh: blocks the wildtype human KCNH2 potassium channel | actives 0.37% (n = 340,000) | Q12809 | U2OS, BacMam KCNH2, thallium flux FluxOr; hits give low values | AID 720551 | activity change, % at 1.84 µM;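 active = maximum activity change below -70%; inconclusive = maximum activity change between -70% and -50%; inactive = maximum activity change above -50%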
Target sequence (Q12809 whole entry, looked up): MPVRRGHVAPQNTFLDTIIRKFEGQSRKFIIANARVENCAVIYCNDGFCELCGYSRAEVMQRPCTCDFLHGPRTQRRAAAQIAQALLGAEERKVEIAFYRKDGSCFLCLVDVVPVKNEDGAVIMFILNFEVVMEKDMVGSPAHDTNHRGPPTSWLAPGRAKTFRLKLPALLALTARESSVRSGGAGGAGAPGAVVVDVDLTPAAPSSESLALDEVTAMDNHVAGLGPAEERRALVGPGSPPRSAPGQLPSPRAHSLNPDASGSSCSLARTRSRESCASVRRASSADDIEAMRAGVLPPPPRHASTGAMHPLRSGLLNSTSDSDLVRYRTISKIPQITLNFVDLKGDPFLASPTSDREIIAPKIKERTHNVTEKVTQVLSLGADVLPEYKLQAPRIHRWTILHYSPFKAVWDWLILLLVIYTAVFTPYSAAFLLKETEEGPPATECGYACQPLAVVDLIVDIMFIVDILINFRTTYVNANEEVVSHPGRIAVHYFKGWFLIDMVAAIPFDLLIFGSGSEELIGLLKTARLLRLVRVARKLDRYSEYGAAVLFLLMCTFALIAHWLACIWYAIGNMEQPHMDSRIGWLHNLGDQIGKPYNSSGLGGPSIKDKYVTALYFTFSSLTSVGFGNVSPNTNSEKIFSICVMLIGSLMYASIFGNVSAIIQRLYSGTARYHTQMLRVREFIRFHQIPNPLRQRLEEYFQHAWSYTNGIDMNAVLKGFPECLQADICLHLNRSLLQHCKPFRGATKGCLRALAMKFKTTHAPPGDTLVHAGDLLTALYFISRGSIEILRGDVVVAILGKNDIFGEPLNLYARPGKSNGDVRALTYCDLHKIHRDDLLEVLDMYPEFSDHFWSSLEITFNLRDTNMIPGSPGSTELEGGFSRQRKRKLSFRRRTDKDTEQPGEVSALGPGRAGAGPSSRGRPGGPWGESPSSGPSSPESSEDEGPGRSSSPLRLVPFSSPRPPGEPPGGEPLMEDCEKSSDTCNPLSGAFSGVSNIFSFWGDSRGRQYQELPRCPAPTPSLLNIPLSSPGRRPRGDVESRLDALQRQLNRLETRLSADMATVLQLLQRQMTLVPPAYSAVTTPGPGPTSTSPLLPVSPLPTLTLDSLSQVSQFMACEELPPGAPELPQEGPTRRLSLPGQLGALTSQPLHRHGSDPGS
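U2OS cells transduced with wild-type KCNH2 virus are loaded with FluxOr dye for 45 min, and thallium flux is measured in kinetic reads before and after stimulation buffer. Rate constants are normalized to DMSO controls.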
HEK293 tox: cytotoxicity in counter-screen for GLP-1R inverse agonists; HEK293 cAMP-luciferase reporter cells, luminescence, 24 h; Potency, µM (top dose mostly 38.3 µM), usual class: inhibitors; actives 0.13% (n = 410,000);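 note: loss of luciferase light is scored as toxicity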
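Compound-treated cells are incubated 24 hr at 37 deg C under 5% CO2 after a 12 hour attachment period, then luciferase detection reagent is added and luminescence is measured following 12 min at room temperature; lowered signal indicates toxicity.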
KCNH2 3.1 inh: blocks the human KCNH2 3.1 channel isoform; U2OS KCNH2 3.1, thallium flux FluxOr; hits give low values; activity change, % (tested at about 1.8 µM); actives 0.95% (n = 340,000); AID 720553;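 active = maximum activity change below -70%; inconclusive = maximum activity change from -70% to -50%; inactive = maximum activity change above -50%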;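 note: thallium influx rate constant from kinetic fluorescence after stimulation buffer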
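Channel expression came from 3.1 mutant virus (1.77 x 10^8 /mL) applied to suspended U2OS cells for 4 h. Flux was tracked with FluxOr dye plus Red40 quencher, and kinetic rate constants normalized to controls.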
GLP-1R agonist: GLP-1 receptor (human) agonism | HEK293 GLP-1R CRE-luciferase, luminescence, 4-6 h; cells express a hypersensitive GLP-1R form | Potency, µM (doses to about 45.6 µM), usual class: activators | actives 0.007% (n = 380,000) | P43220
GLP1R inv ag: acts as inverse agonist at human GLP-1 receptor | P43220 | HEK293 GLP-1R CRE-luciferase, luminescence, 24 h; GLP-1R form is constitutively active | Potency, µM (doses to about 38.3 µM), most hits filed as inhibitors | actives 1.6% (n = 410,000) | AID 624417; note: nearly all actives have a fitted effect of over 55% in size
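HEK293 cells stably co-expressing constitutively active GLP-1R and a cAMP-responsive luciferase reporter were seeded in DMEM with 10% Nu serum, given compounds after 12 h, and incubated 24 h at 37 deg C. Luminescence was then read.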
Of the large screens only hits and unclear results are named; the others gave an inactive call; ! = not active in a repeat. Most compounds without a hit are left out; they make up all but 2.8% or so of the library. Unless noted, calls come from the whole dose curve; as a rule, active = well fitted curve in the direction sought with a large enough effect; inconclusive = small, poorly fitted or top-dose-only effect, or another doubt; inactive = no such curve, though single readings can be large; an effect the other way counts as inactive or inconclusive.

CCOC(=O)Cc1ccc(NC(=O)N2CCc3c(sc4c3CCCC4)C2c2ccc(F)cc2)cc1 (configuration not stated)	GLP1R inv ag 4µM (no result: hERG WT inh, KCNH2 3.1 inh, GLP-1R agonist)
CCC(=O)N1CCc2nc(-c3ccccc3)sc2C1	none
CS(=O)(=O)c1ccc(Cl)c(NC(=O)CSc2nc3ccccc3c(=O)n2CCCN2CCOCC2)c1	none (no result: hERG WT inh)
Cc1ccccc1S(=O)Cc1ccc(C(=O)N2CCN(c3cccc(C)c3C)CC2)o1 (configuration not stated)	GLP1R inv ag 1.12µM (no result: hERG WT inh, KCNH2 3.1 inh, GLP-1R agonist)
COc1ccc(C2=NN(c3ccc(C=O)cc3)C(c3ccccc3)C2)cc1 (configuration not stated)	GLP1R inv ag 10µM
CCOC(=O)c1ccc(Nc2nc3nonc3nc2Nc2cccc(C)c2C)cc1	HEK293 tox inconclusive, GLP1R inv ag 2.8µM (no result: hERG WT inh, KCNH2 3.1 inh, GLP-1R agonist)
COc1ccc(N2Cc3cccc(C(=O)N4CCOCC4)c3C2=O)cc1	none
O=S(=O)(NCC(Nc1ccc(Cl)cc1)c1ccccc1)c1ccc(Cl)cc1 (configuration not stated)	GLP1R inv ag inconclusive
O=C(/C=C/c1ccc(O)c(O)c1)c1ccccc1O	GLS inh 5.62µM, HEK293 tox inconclusive
Cc1cccc(NC(=O)Nc2c(C)n(C)n(-c3ccccc3)c2=O)c1	GLS inh inconclusive, hERG WT inh -102
CCCCNCCCOc1ccc(C)cc1Br	GLP1R inv ag inconclusive
CCn1c(C)cc(C(=O)CN2C(=O)c3ccccc3S2(=O)=O)c1C	GLP1R inv ag inconclusive
Cc1ccc(-c2nc(S(=O)(=O)c3ccc(C)cc3)c(SCC(=O)NC3CCCCC3)o2)cc1	none (no result: hERG WT inh, KCNH2 3.1 inh, GLP-1R agonist)
CC1CCN(C(=O)Cn2c(=O)n(CCCCCC(=O)NCc3ccccc3Cl)c(=O)c3sccc32)CC1	none (no result: hERG WT inh, KCNH2 3.1 inh, GLP-1R agonist)
O=C1CCN(CCc2ccccc2)CCN1[C@H](CO)Cc1ccccc1	none (no result: hERG WT inh, KCNH2 3.1 inh)
Cc1onc(-c2c(Cl)cccc2Cl)c1C(=O)N1CCN(Cc2ccccc2)CC1	none
COc1ccc(/C=C/C(=O)C2C(=O)C=C(C)OC2=O)cc1O (configuration not stated)	GLS inh 7.1µM
Cc1cc(C)cc(NC(=O)C2CCCN(C(=O)c3cnn(-c4ccccc4)c3-n3cccc3)C2)c1 (configuration not stated)	GLP1R inv ag 10µM (no result: hERG WT inh, KCNH2 3.1 inh, GLP-1R agonist)
Cc1ccc([C@@H]2CC=C(C(=O)O)[C@H](c3ccc(C(C)(C)C)cc3)N2S(=O)(=O)c2ccc(C)cc2)cc1	GLP1R inv ag inconclusive
Brc1ccc2ncnc(NCc3ccccc3)c2c1	GLP1R inv ag 1.4µM
CC1=NN(c2ccc(C(=O)OC(C)C)cc2)C(=O)/C1=C\C=C\c1ccco1	hERG WT inh -202, KCNH2 3.1 inh -194
CCCc1nc2ccccc2c(C(=O)OCC(=O)N2CCc3ccccc32)c1CC	GLP1R inv ag 2.8µM
COc1cc(CNC(=O)c2cccc(COc3ccc(Cl)cc3)c2)cc(OC)c1	GLP1R inv ag 3.2µM
CCOC(=O)C1=C(N)n2c(s/c(=C/c3ccco3)c2=O)=C(C(=O)OC)C1c1ccco1 (configuration not stated)	none
Cc1ccc(C2=NNC(c3ccc(Cl)cc3)=Nc3ccccc32)o1	GLP1R inv ag 7.94µM
Cc1cccc(N2CCN(C(=O)c3ccc4c(c3)N(Cc3cccc(Cl)c3)C(=O)c3ccccc3S4=O)CC2C)c1 (configuration not stated)	GLP1R inv ag inconclusive (no result: hERG WT inh, KCNH2 3.1 inh, GLP-1R agonist)
COC(=O)c1ccc(/C=C2\SC(=S)N(CCCC(=O)NCCCN3CCOCC3)C2=O)cc1	HEK293 tox 8.9µM
CCCN(Cc1ccccc1)C(=S)Nc1ccc(SC(F)F)cc1	HEK293 tox inconclusive, GLP1R inv ag 10µM
Cc1ccc(S(=O)(=O)N2CCOCC2)cc1C(=O)NCCCn1ccnc1	hERG WT inh -90
Cc1ccc(C)c(N2CCN(S(=O)(=O)c3ccc(-c4cnc(C5CC5)o4)cc3)CC2)c1	GLP1R inv ag inconclusive (no result: hERG WT inh, KCNH2 3.1 inh, GLP-1R agonist)
COC(=O)/C(C(C)=O)=C(\C=C\N(C)C)N(C)C	none
CCN=c1scc(-c2ccc(F)cc2)n1/N=C/c1ccccn1	GLP1R inv ag inconclusive
Cc1cc(C(=O)NCc2ccc3c(c2)OCO3)ccc1[N+](=O)[O-]	none
Cc1cc(-c2nn(-c3ccccc3F)cc2CN2CCN(c3ccncc3)CC2)c(C)s1	hERG WT inh -136.7, HEK293 tox inconclusive, KCNH2 3.1 inh -135.5, GLP1R inv ag inconclusive
Cc1ccc(C)c(N2N=C(C(=O)Nc3cccnc3)CCC2=O)c1	none
CC(C)C[C@@H](C(=O)NCc1ccco1)N1C(=O)N2CCc3c([nH]c4ccccc34)[C@@]2(C)C1=O	GLP1R inv ag 10µM
Cc1cc(Cl)ccc1C1=CC(=O)C[C@H](c2ccc(F)cc2)C1	GLP1R inv ag 11µM
Cc1nc(Nc2ccc(Cl)cc2Cl)sc1C(=O)Nc1ccccc1	GLP1R inv ag 10µM
CC1c2cc3c(cc2CCN1C(=O)c1ccc(Cl)cc1)OCCCO3 (configuration not stated)	GLP1R inv ag inconclusive
COc1ccc(C(=O)C2CCCN(Cc3cn(C)nc3-c3ccccc3)C2)cc1F (configuration not stated)	KCNH2 3.1 inh -71.2, GLP1R inv ag inconclusive
Cc1cccc(N2CCN(c3nc4ccc(C)cc4n4cnnc34)CC2C)c1 (configuration not stated)	none (no result: hERG WT inh, KCNH2 3.1 inh, GLP-1R agonist)
CCc1ccc(Nc2n[n+](-c3ccccc3)c(-c3cccc(C)c3)s2)cc1	GLP1R inv ag inconclusive
Cc1c(NC(=O)c2cc(-c3ccc(Cl)c(Cl)c3)on2)c(=O)n(-c2ccccc2)n1C	GLS inh 16µM!
CC1=CC(C)(C)NC(=S)N1C(C)c1ccccc1 (configuration not stated)	HEK293 tox 10µM, GLP1R inv ag inconclusive
Cc1ccc(S(=O)(=O)N2[C@@H](c3ccc(C(C)(C)C)cc3)C(C(=O)O)=CC[C@H]2c2ccc(C(C)C)cc2)cc1	HEK293 tox inconclusive, GLP1R inv ag 3.2µM
COc1cccc(C(NC(C)=O)c2nc(-c3ccc(F)c(Cl)c3)cs2)c1 (configuration not stated)	none (no result: hERG WT inh, KCNH2 3.1 inh)
Cc1cccc(N(C(=O)c2nsc(Cl)c2Cl)C(C(=O)NC2CCCC2)c2ccc(O)cc2)c1C (configuration not stated)	GLP1R inv ag 8.91µM
CSc1ncnc2c1ncn2CCCNC1CCN(Cc2ccccc2)CC1	GLP1R inv ag inconclusive
COc1ccc(C(CNC(=O)c2ccc(S(=O)(=O)N3CC(C)CC(C)C3)cc2)N(C)C)cc1 (configuration not stated)	hERG WT inh -83, HEK293 tox inconclusive, GLP1R inv ag inconclusive
O=C(Cn1cncn1)NCCCc1ccccc1	hERG WT inh -177
O=C(CCCCCn1c(=S)[nH]c2cc3c(cc2c1=O)OCO3)NCCc1ccccc1	KCNH2 3.1 inh -87
COc1ccc(-n2c(NN)nc3sc4c(c3c2=O)CCCC4)cc1	HEK293 tox inconclusive, GLP1R inv ag inconclusive
CCC(C)Sc1ccc(-c2nc3cc(C)ccn3c2NC2CCCCC2)cc1 (configuration not stated)	GLP1R inv ag 10µM!
Cc1c(Cl)cccc1NC(=O)Cn1cc(C(=O)C2CCCCC2)c2ccccc21	GLP1R inv ag inconclusive (no result: hERG WT inh, KCNH2 3.1 inh, GLP-1R agonist)
Cc1ccc(-c2cn(-c3cccc(Cl)c3)c(S(=O)(=O)CC(=O)Nc3cccc(C)c3)n2)cc1	GLP1R inv ag 8.91µM (no result: hERG WT inh, KCNH2 3.1 inh, GLP-1R agonist)
Clc1ccc(Cn2nnc(-c3ccc(N4CCOCC4)cc3)n2)cc1	KCNH2 3.1 inh -73
CC12CC(NC(=O)N1c1cccc(C(=O)NCc3ccc4c(c3)OCO4)c1)c1cc(Cl)ccc1O2 (configuration not stated)	HEK293 tox inconclusive, GLP1R inv ag 1.6µM (no result: KCNH2 3.1 inh)
